For 39 compounds, growth inhibition results are on record in PubChem BioAssay (NCI).

The panel holds about 79,000 compounds, 15% with a hit somewhere; the sample as a whole holds those more often. A number with no mark means an inactive call. Activity calls are given as the source filed them. Rule as the data show it: active = growth inhibition above about 70%; inactive = the rest.

A short description of this assay: NCI Yeast Anticancer Drug Screen. Data for the rad50 strain (AID 155).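 Also: 0% = growth of vehicle-only cultures of the same strain.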 The following applies: S. cerevisiae rad50 strain growth inhibition; at 50.0 µM; stronger effect = higher value. The essentials:
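A DNA repair-deficient yeast mutant serves as the test organism; compound-induced growth inhibition is calculated against vehicle-treated cells.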
Consider `O=C(OC1C2CCC2C2CC21)c1ccc([N+](=O)[O-])cc1[N+](=O)[O-]` (centres undefined), for which the growth inhibition is 36%. `N#CCc1nc2c(s1)C(=O)c1ccccc1C2=O`: the growth inhibition was 71.4% (active). Next, `CC1=C(C(=S)Nc2ccc(Cl)c(C(=O)OC(C)C)c2)SCCO1`: 89.6% (active). Turning to `O=C1C(Cl)=C(c2ccc([N+](=O)[O-])cc2)C(=O)c2c(O)cccc21`, the growth inhibition was 90% (active).

`CCOc1ccc2nc(C)cc(C)c2c1`: the growth inhibition was 26.6%. In the case of `CN(C)CC(O)c1cc(-c2ccc(Cl)cc2)nc2c(Cl)cc(Cl)cc12` (centres undefined), the growth inhibition was 99.2% (active). The value for `CCCC(=S)N1CCOCC1` was -23.9%; that for `C/C(=C/CC1CCC2C3=CCC4CC(O)CCC4(C)C3CCC12C)C(C)C(C)C` (centres undefined) was 98% (active); that for `NCC(O)CSc1ccc(Cl)c(Cl)c1` (centres undefined) was 8.95%. The value for `CCCCCCCCC(=O)NCCCNCCCNC(=O)CCCCCCCC` was 69%.

As to `O=C1c2ccc(O)cc2C(=O)c2c1ccc(O)c2O`, the growth inhibition was 76% (active). Next, `Clc1nc(Cl)c(Cl)c(-c2ccccc2)n1`: 90.3% (active); `Cc1ccc(-c2c(C#N)c(-c3ccc(Cl)cc3)c(C#N)c(=O)n2NS(=O)(=O)c2ccccc2)cc1`: 63.2%; `CC(CCC(=O)O)(c1cc(Br)c(O)c(Br)c1)c1cc(Br)c(O)c(Br)c1`: 90.8% (active).

In the case of `N#CC(C(=O)CCCC(=O)Nc1ccc(Cl)cc1)c1ccccc1Cl` (centres undefined), the growth inhibition is 96.8% (active).

On to `Cc1ccc(S(=O)(=O)S/C(=N\c2ccccn2)Nc2ccccn2)cc1`, for which the growth inhibition was 38.9%. Next, `NC(=O)C1CCCN1C(=O)C1CCCN(Cc2cc(CN3CCCC(C(=O)N4CCCC4C(N)=O)C3)cc(CN3CCCC(C(=O)N4CCCC4C(N)=O)C3)c2)C1` (centres undefined): 78.1% (active); `O=C(/C=C\c1cccc2ccccc12)c1ccccn1`: 98.2% (active). The value for `COC(=O)c1cccc2c1C(=O)c1ccccc1-2` was 22.7%; that for `Cn1c(=S)c2[nH]c(SCCN3CCCCC3)nc2n(C)c1=O` was 97.2% (active). The value for `CN(C)CCCSc1c2ccccc2nc2cccc([N+](=O)[O-])c12` was 3.65%. Consider `CCCCCCCCN(CCCCCCCC)CC(O)c1cc(-c2ccc(Cl)cc2)nc2c(Cl)cccc12` (centres undefined), for which the growth inhibition is 19.1%.

Turning to `CCCCCCCCCCCCS`, the growth inhibition is 26.2%. Next, `COC(=O)c1nc(=S)[nH]c(C(=O)OC)c1C(=O)c1ccc([N+](=O)[O-])cc1`: 96.8% (active); `Cc1[nH]c2ccccc2c1C1=CC2(C)Nc3ccccc3C2C(C)(C)C1` (centres undefined): 90.2% (active). Next, `CCCCCCCCN(CCCCCCCC)CC(O)c1cc(-c2ccc(OC)cc2)nc2cc(Cl)ccc12` (centres undefined): 42.5%; `O=C(CC(C[N+](=O)[O-])c1ccc2c(c1)OCO2)c1ccccc1` (centres undefined): -12.5%.

Take `CN(C)CCN(C)CCC(=O)/C=C/c1ccccc1`: the growth inhibition was 87.9% (active). Take `NC(N)=NC(N)=Nc1ccc(-c2ccccc2)cc1`: the growth inhibition is -11.6%.

For `O=[N+]([O-])c1ccccc1NCCO`, the growth inhibition was -10.2%. Next, `Cn1c2c(c3ccccc31)CCN(CCN1CCN(c3cccc(Cl)c3)CC1)C2=O`: 88.8% (active). The value for `CC(=O)Oc1c2c(c(C)c3ccccc13)C(=O)c1cccnc1C2=O` was 98.4% (active). The value for `O=C(/C(=C/c1ccc2c(c1)OCO2)c1ccccc1)c1ccc(OCCN2CCCC2)cc1` was 34.9%; that for `O=C1C(=O)c2cc(Cl)ccc2-c2ccc(Cl)cc21` was 91% (active).

For the compound `C/C(=N/NC(=O)Nc1ccc(N=Nc2ccccc2)cc1)c1cccnc1`, the growth inhibition was 12.7%.

As for `CC(Cl)C(=O)Nc1cc2ccccc2oc1=O` (centres undefined), the growth inhibition is 10.7%. `CC(C)c1ccc2c(c1)CCC1C(C)(CN)CCCC21C` (centres undefined): the growth inhibition was 99.2% (active).

As to `CN(NC1OC(=O)c2ccccc21)c1ccc(C(F)(F)F)cc1[N+](=O)[O-]` (centres undefined), the growth inhibition is 65.7%. Turning to `CCCC(CC)c1c(O)c(O)c(C(CC)CCC)c(C(CC)CCC)c1C(CC)CCC` (centres undefined), the growth inhibition was 95.5% (active).
